HT1080 IDH1KD tx = qHTS for induction of synthetic lethality in tumor cells producing 2HG: qHTS for the HT-1080-IDH1KD cell line; hit rate 2% among 360,000; AID 686971, 2013; Potency, µM (doses to about 46.1 µM), most hits filed as cytotoxic; HT-1080 IDH1 knockdown viability, ATP luminescence, 48 h
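HT-1080-IDH1KD cells (IDH1 knocked down), 750/well in RPMI with 5% FBS, treated with compound 48 h at 37 degrees C. Viability by CellTiter-Glo luminescence, normalised to DMSO and no-cell wells; concentration-response curves classed.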
DT40 TDP1 no CPT = qHTS for Inhibitors of human tyrosyl-DNA phosphodiesterase 1 (TDP1): qHTS in cells in absence of CPT. hit rate 15% among 420,000. Potency, µM (doses to about 46.2 µM), most hits filed as inhibitors. AID 686978, 2013. DT40 Tdp1-/- hTDP1 cells, no CPT, ATP luminescence, 48 h; note: nearly all actives have a fitted effect of over 55% in size
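Chicken DT40 Tdp1-/- cells complemented with human TDP1, screened without camptothecin (DMSO vehicle only), 400 cells/well. Compounds pin-transferred, cells incubated at 37 °C for at least 48 hr. Growth read as ATP-dependent luminescence (CellTiter-Glo, 30 min at RT).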
IL1B secr inh = qHTS for Inhibitors of Inflammasome Signaling: IL-1-beta AlphaLISA Primary Screen; THP-1 LPS/ATP IL-1B secretion, AlphaLISA, 16 h; active compounds read low; activity change, % at 57.5 µM; hit rate 4.7% among 360,000; AID 743279, 2014; in the data active = activity change below about -50%; inconclusive = mostly about -30% to -49%
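Secreted IL-1B measured by AlphaLISA bead assay after 16 h compound exposure of THP-1 cells; compounds (final up to 57.5 uM) added 1 h before LPS (250 ng/mL) and ATP (1.25 mM) stimulation; lower signal means less secretion.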
TDP1 cell CPT = qHTS for Inhibitors of human tyrosyl-DNA phosphodiesterase 1 (TDP1): qHTS in cells in presence of CPT | chicken DT40 Tdp1-/-;hTDP1 cells + 20 nM CPT, ATP luminescence, 48 h | Potency, µM (titrated, usually from 46.2 µM), usual class: inhibitors | hit rate 12% among 420,000; note: nearly all actives have a fitted effect of over 55% in size
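Chicken DT40 Tdp1-/- cells complemented with human TDP1, 400 cells/well, exposed to compounds plus 20 nM camptothecin for at least 48 h at 37 C; viability read as ATP content by CellTiter-Glo luminescence.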
HT1080-NT tox = qHTS for induction of synthetic lethality in tumor cells producing 2HG: qHTS for the HT-1080-NT fibrosarcoma cell line; AID 686970, 2013; Potency, µM (series often up to 46.1 µM), usual class: cytotoxic; hit rate 1.6% among 360,000; HT-1080-NT fibrosarcoma viability, CellTiter-Glo ATP luminescence, 48 h;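 note: NT is the 2HG producing partner of a matched IDH1 knockdown line; nearly all actives have a fitted effect of over 55% in size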
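HT-1080-NT; 750 cells/well; 5% FBS RPMI; 48 h compound, 37 degrees C; CellTiter-Glo luminescence; curve fitting and curve-class assignment.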
Numbers stand for hits. An excerpt weighted towards active compounds, which were near 19% of everything screened. Unless noted, calls come from the whole dose curve; as a rule, active = well fitted curve in the direction sought with a large enough effect; inconclusive = small, poorly fitted or top-dose-only effect, or another doubt; inactive = no such curve, though single readings can be large; an effect the other way counts as inactive or inconclusive.

For COc1ccccc1CNC(=O)CN1C(=O)CSc2ccc(S(=O)(=O)N3CCCCC3)cc21 the results were DT40 TDP1 no CPT 20.6µM and TDP1 cell CPT inconclusive.
Screening Cc1cccc(CSC2=CS(=O)(=O)c3ccccc3N2)c1 returned HT1080 IDH1KD tx inactive, DT40 TDP1 no CPT 23.1µM, IL1B secr inh inactive, TDP1 cell CPT inconclusive and HT1080-NT tox inactive.
COc1ccc(CCN2CCC(CN3C(=S)NC[C@@H]3CC(C)C)CC2)cc1OC was read as HT1080 IDH1KD tx inactive, DT40 TDP1 no CPT inactive, IL1B secr inh inactive, TDP1 cell CPT inactive and HT1080-NT tox inactive.
`Cc1cc(Nc2ccccc2)n(-c2ccccc2)n1` gave HT1080 IDH1KD tx inactive, DT40 TDP1 no CPT inconclusive, IL1B secr inh inactive, TDP1 cell CPT inactive and HT1080-NT tox inactive.
`Cc1cc(C)c(S(=O)(=O)N(C)CC(=O)NCCN2CCOCC2)c(C)c1` gave HT1080 IDH1KD tx inactive, DT40 TDP1 no CPT inactive, IL1B secr inh inactive, TDP1 cell CPT inactive and HT1080-NT tox inactive.
`Cc1ccccc1NC(=S)N1CCN(c2ccccc2C)CC1` gave HT1080 IDH1KD tx inactive, DT40 TDP1 no CPT inconclusive, IL1B secr inh inactive, TDP1 cell CPT inconclusive and HT1080-NT tox inactive.
Screening COc1cccc(CNc2nc3cc(-c4ccccc4C)sc3c(=O)n2C)c1 returned HT1080 IDH1KD tx inconclusive, DT40 TDP1 no CPT 23µM, IL1B secr inh inactive, TDP1 cell CPT 21µM and HT1080-NT tox inconclusive.
Screening Cc1ccc(S(=O)(=O)CC(=O)N2CCN(c3nc4c(F)cccc4s3)CC2)cc1 returned DT40 TDP1 no CPT 18µM and TDP1 cell CPT 21µM.
Screening COc1ccc(S(=O)(=O)N2CCCCC2)cc1NC(=O)c1ccc(C)cc1 returned HT1080 IDH1KD tx inactive, DT40 TDP1 no CPT inactive, IL1B secr inh inactive, TDP1 cell CPT inactive and HT1080-NT tox inactive.
For CCOC(=O)C1(c2nc(N)cs2)COC(=O)C1 (centres undefined) the results were HT1080 IDH1KD tx inactive, DT40 TDP1 no CPT inactive, IL1B secr inh inactive, TDP1 cell CPT inactive and HT1080-NT tox inactive.
Screening O=C(CCSc1nc2ccccc2s1)N/N=C/c1c(O)ccc2ccccc12 returned HT1080 IDH1KD tx inconclusive, DT40 TDP1 no CPT 3.66µM, IL1B secr inh inactive, TDP1 cell CPT 6.51µM and HT1080-NT tox inconclusive.
Oc1c(Br)cc(Br)cc1/C=N/c1nccs1 was read as HT1080 IDH1KD tx inactive, DT40 TDP1 no CPT 18.4µM, IL1B secr inh inactive, TDP1 cell CPT inconclusive and HT1080-NT tox inactive.
`O=C(CCCOc1ccc(Cl)cc1Cl)NCCCO` gave HT1080 IDH1KD tx inactive, DT40 TDP1 no CPT inactive, IL1B secr inh inactive, TDP1 cell CPT inactive and HT1080-NT tox inactive.
For Cc1cc2c(cc1S(=O)(=O)CCC(=O)Nc1cccc(C(F)(F)F)c1)OCC(=O)N2 the results were HT1080 IDH1KD tx inactive, DT40 TDP1 no CPT inactive, IL1B secr inh inactive, TDP1 cell CPT inactive and HT1080-NT tox inactive.
`CN(c1ccccc1)S(=O)(=O)c1cccc(NC(=O)COc2cccc([N+](=O)[O-])c2)c1` gave HT1080 IDH1KD tx inactive, DT40 TDP1 no CPT 23µM, IL1B secr inh inactive, TDP1 cell CPT inconclusive and HT1080-NT tox inactive.

Assay outcomes (PubChem)
